Among all 360,000 compounds or so, about 3,900 (1.1%) were called active. The full list was thinned out, with actives kept by preference. Unmarked numbers belong to inactive results.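 How the source made its calls: active means mean replicate inhibition score of at least 50 and every replicate individually at or above 50; inconclusive means only one of the two criteria met; inactive means mean below 50 and not all replicates reaching 50.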
assay: inhibitors of HIV-1 Env-driven cell-cell fusion, primary screen, HeLa-JRFL effector, CEM21 target cells, luciferase (AID 651610); settings: hits give high values; at 16.7 µM unless noted;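 further: 0% = plate neutral controls and 100% = maraviroc near 300 nM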

| Structure (SMILES) | inhibition |
| --- | --- |
| Cc1ccc(S(=O)(=O)Nc2ccc3c(c2)C(=O)N([C@@H](C)CO)C[C@@H](C)[C@@H](CN(C)Cc2ccc(C(F)(F)F)cc2)OCCCC[C@@H](C)O3)cc1 | 79.2% (active) |
| CC(C)NC(=O)Nc1ccc2c(c1)C(=O)N([C@H](C)CO)C[C@H](C)[C@@H](CN(C)C(=O)CCCN(C)C)OCCCC[C@@H](C)O2 | 2.66% |
| C[C@@H]1CCCCO[C@H](CN(C)Cc2ccc3c(c2)OCO3)[C@@H](C)CN([C@H](C)CO)C(=O)c2cc(N(C)C)ccc2O1 | -11.2% |
| CNC(=O)C[C@@H]1CC[C@H]2[C@@H](COc3ccc(NC(=O)NCc4ccccc4)cc3C(=O)N2C)O1 | -0.208% |
| C[C@H]1CCCCO[C@@H](CN(C)Cc2ccc(C(F)(F)F)cc2)[C@@H](C)CN([C@@H](C)CO)C(=O)c2cc(NC(=O)Nc3ccccc3)ccc2O1 | 86.8% (active) |
| CCNC(=O)c1cc2c(c(-c3cccc(C4=CCCC4)c3)n1)[C@H](CCO)N([S@@](=O)C(C)(C)C)C2 | -0.132% |
| C[C@@H]1CN([C@H](C)CO)C(=O)c2cccc(NS(=O)(=O)c3cn(C)cn3)c2O[C@H]1CN(C)Cc1ccc(C(=O)O)cc1 | 16.1% |
| CCC(=O)N(C)C[C@H]1Oc2ncc(-c3ccccc3OC)cc2C(=O)N([C@H](C)CO)C[C@H]1C | -7.79% |
| C[C@H](CO)N1C[C@H](C)[C@@H](CN(C)C(=O)C2CC2)Oc2cc(C#CC(C)(C)O)ccc2S1(=O)=O | -33.6% |
| C[C@H](CO)N1C[C@H](C)[C@H](CN(C)C)Oc2cc(C#CC3CC3)ccc2S1(=O)=O | -1.04% |
| CSc1nnc(NC(=O)c2nc(S(=O)(=O)Cc3ccc(C)cc3)ncc2Cl)s1 | 73.8% [at 12.3 µM] (active) |
| C[C@H](CO)N1C[C@H](C)[C@@H](CN(C)CC2CC2)Oc2ccc(NC(=O)Nc3ccccc3)cc2CC1=O | -2.58% |
| COCC(=O)N1C[C@H](C)[C@@H](OC)CN(C)C(=O)c2cc(NC(=O)c3ccc(OC)cc3)ccc2OC[C@H]1C | -0.959% |
| CCCN(C)C[C@H]1Oc2ncc(-c3ccccc3OC)cc2C(=O)N([C@H](C)CO)C[C@@H]1C | 16.3% |
| C[C@H](CO)N1C[C@H](C)[C@@H](CN(C)C(=O)Nc2ccc3c(c2)OCO3)OCCCC[C@H](C)Oc2ccc(NC(=O)Nc3ccc4c(c3)OCO4)cc2C1=O | -2.35% |
| C[C@@H]1CN([C@H](C)CO)C(=O)c2cc(C#CC3CCCC3)cnc2O[C@@H]1CN(C)C(=O)C1CCC1 | -5.58% |
| C[C@@H]1CN([C@H](C)CO)C(=O)c2c(c3ccccc3n2C)-c2ccccc2CO[C@H]1CN(C)C(=O)[C@@H](Cc1ccccc1)N(C)C | -56.3% |
| COc1ccc2c3c(n(C)c2c1)[C@H](CO)N(C(=O)NC(C)C)CC31CCN(C(=O)NC(C)C)CC1 | 25.2% |
| O=C(C[C@@H]1C[C@@H]2c3cc(NC(=O)C4CCC4)ccc3O[C@@H]2[C@@H](CO)O1)NCCN1CCCCC1 | -4.86% |
| COCC#Cc1cnc2c(c1)C(=O)N([C@@H](C)CO)C[C@@H](C)[C@@H](CN(C)C(=O)Nc1ccccc1OC)O2 | 2.09% |
| C[C@@H]1CN([C@H](C)CO)C(=O)c2cc(NC(=O)Nc3ccccc3)ccc2O[C@H]1CN(C)S(=O)(=O)c1ccc(F)cc1 | -5.96% |
| CN(C)C(=O)C[C@H]1C[C@H]2c3cc(NC(=O)Nc4ccccc4F)ccc3O[C@H]2[C@@H](CO)O1 | 1.88% |
| CNC[C@@H]1Oc2c(NC(=O)C3CCOCC3)cccc2C(=O)N([C@@H](C)CO)C[C@H]1C | -14.2% |
| C[C@H]1CN([C@@H](C)CO)C(=O)c2cc(-c3cccc(C(=O)N(C)C)c3)cnc2O[C@H]1CN(C)S(=O)(=O)c1ccccc1 | -10.1% |
| C[C@@H]1CN([C@@H](C)CO)C(=O)c2cc(NS(=O)(=O)c3cccs3)ccc2O[C@H]1CN(C)CC1CCCCC1 | -17.2% |
| CNC(=O)C[C@@H]1CC[C@H]2[C@H](COc3ccc(NC(=O)C4CC4)cc3C(=O)N2C)O1 | 12% |
| O=C(C[C@@H]1C[C@@H]2c3cc(NS(=O)(=O)c4ccc(F)cc4)ccc3O[C@@H]2[C@H](CO)O1)NCc1ccccc1F | 90.3% (active) |
| CNC[C@H]1Oc2c(NC(=O)Nc3cccc4ccccc34)cccc2C(=O)N([C@H](C)CO)C[C@H]1C | 56.8% (active) |
